GLP1R cytotox: cytotoxicity counter-screen for GLP-1 receptor inverse agonists | actives 0.13% (n = 410,000) | AID 624418 | HEK293 cAMP-luciferase reporter cells, luminescence, 24 h | Potency, µM (highest dose often 38.3 µM), for inactives: top-dose activity change, negative = inhibition, usual class: inhibitors;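 also: loss of luciferase light is scored as toxicity; potency is read from the fitted curve at half-maximal effect; % is scaled to controls: 0 for no effect and ±100 for the full control effect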
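MLSMR compounds, 24 hr on cells at 37 deg C/5% CO2; luminescence after luciferase reagent (12 min RT). Inhibition counted as the undesired cytotoxic outcome.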
uPA surface inh: cell surface uPA generation inhibition; cell surface uPA generation assay, qHTS; Potency, µM (doses to about 38.3 µM), without a hit: at the highest dose activity change, negative = inhibition, hits mostly inhibitors; actives 0.31% (n = 330,000); AID 540303; active = well fitted inhibition curve with a large enough effect; inconclusive = small, poorly fitted or top-dose-only effect; inactive = no such curve, though single readings can be large or run the other way; tested in mouse RAW 264.7 cells; also: potency is read from the fitted curve at half-maximal effect; % is scaled to controls: 0 for no effect and ±100 for the full control effect; nearly all actives have a fitted effect of over 55% in size
MmCpn inh: inhibitors of Methanococcus maripaludis chaperonin TRiC (MmCpn) | Potency, µM (highest dose often 76.9 µM), inactives show at the highest dose activity, negative = inhibition, hits mostly inhibitors | actives 0.031% (n = 330,000) | purified Mm-Cpn ATPase, ADP Transcreener TR-FRET; also: potency is read from the fitted curve at half-maximal effect; % is scaled to controls: 0 for no effect and ±100 for the full control effect; nearly all actives have a fitted effect of over 80% in size
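Inhibition of chaperonin ATP hydrolysis is measured as reduced ADP production, detected by competitive TR-FRET in which signal falls with ADP. Final enzyme 25 nM and ATP 10 uM, reacted 30 min at 37°C.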
GLP1R ag: agonists of human GLP-1 receptor. Potency, µM (highest dose often 45.6 µM), inactives show at the highest dose activation, hits mostly activators. HEK293 GLP-1R CRE-luciferase, luminescence, 4-6 h; cells express a hypersensitive GLP-1R form. actives 0.007% (n = 380,000). P43220; also: potency is read from the fitted curve at half-maximal effect; % of control where 0% means no effect
Target sequence (P43220 whole entry, looked up): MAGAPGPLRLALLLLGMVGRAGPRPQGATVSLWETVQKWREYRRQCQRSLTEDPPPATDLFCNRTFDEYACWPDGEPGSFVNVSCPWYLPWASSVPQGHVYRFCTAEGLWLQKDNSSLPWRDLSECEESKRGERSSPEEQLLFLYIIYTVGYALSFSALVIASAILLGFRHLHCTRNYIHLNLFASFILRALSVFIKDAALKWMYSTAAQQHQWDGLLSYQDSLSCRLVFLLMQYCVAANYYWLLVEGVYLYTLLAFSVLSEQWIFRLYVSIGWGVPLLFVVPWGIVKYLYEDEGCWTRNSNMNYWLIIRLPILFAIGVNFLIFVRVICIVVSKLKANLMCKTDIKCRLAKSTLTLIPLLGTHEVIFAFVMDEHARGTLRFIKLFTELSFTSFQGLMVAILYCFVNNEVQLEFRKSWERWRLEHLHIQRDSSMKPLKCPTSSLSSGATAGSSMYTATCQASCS
CCT modulator: modulators of cytosolic chaperonin (CCT/TRiC) activity. actives 0.3% (n = 360,000). purified chaperonin ATPase assay, HTRF ADP detection, 30 min. activity change, % (concentration not given with the values), hits read low; in the data active = activity change below about -30%; also: % is scaled to controls: 0 for no effect and ±100 for the full control effect
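First, chaperonin was dispensed at 40 nM or 20 nM final depending on batch activity. Next, compounds were pinned at 76 uM and ATP added at 10 uM. After 30 min at 37 °C, ADP detection reagents ran 30 min at ambient temperature.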
GLP1R inv ag: acts as inverse agonist at human GLP-1 receptor | P43220 | Potency, µM (highest dose often 38.3 µM), inactives show top-dose activity change, negative = inhibition, most hits filed as inhibitors | actives 1.6% (n = 410,000) | HEK293 GLP-1R CRE-luciferase, luminescence, 24 h; GLP-1R form is constitutively active | AID 624417; also: potency is read from the fitted curve at half-maximal effect; % is scaled to controls: 0 for no effect and ±100 for the full control effect; nearly all actives have a fitted effect of over 55% in size
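Assay principle: reduced luminescence from a cAMP-responsive reporter in HEK293 cells co-expressing a constitutively active GLP-1R. Conditions: 24 hr compound incubation, 37 deg C, 5% CO2.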
The depositor's hits bear a star; u = inconclusive; x = no result given. Only some compounds are listed: those with a hit (about 2.2% of all), similar ones and a draw of the others. Unless noted, calls follow the shape of the dose curve; as a rule, active = well fitted curve in the direction sought with a large enough effect; inconclusive = small, poorly fitted or top-dose-only effect, or another doubt; inactive = no such curve, though single readings can be large; an effect the other way counts as inactive or inconclusive.

SMILES	GLP1R cytotox	uPA surface inh	MmCpn inh	GLP1R ag	CCT modulator	GLP1R inv ag
Cc1nn(-c2ccccc2)c(N)c1N=Nc1ccccc1	-16%	-8%	-3%	2%	0	4%
COc1c(OC)c(O)c2c(=O)cc(-c3c(O)cccc3O)oc2c1OC	10%	7.1µM*	x	3%	0	0%
COc1ccc(CNC(=O)C(NC(C)=O)C(=O)Nc2ccc(C(C)C)cc2)cc1 (stereo not drawn)	-15%	6%	-1%	4%	-41*	-10%
CCOc1ccc(CCN2C(=S)N([C@@H](CC(C)C)CN3CCCC3CN3C(=S)NC[C@@H]3Cc3ccc(O)cc3)C[C@@H]2Cc2ccccc2)cc1 (stereo partly drawn)	1%	3%	x	-1%	1	11µM*
O=S(=O)(NCC(c1ccco1)N1CCN(c2ccccc2)CC1)c1ccc(F)cc1 (stereo not drawn)	7%	-7%	0%	6%	0	5%
C[C@@H]1O[C@@]2(CS1)CN1CCC2CC1	x	x	x	-2%	x	x
CCN1CCN(c2ccc(NC(=O)c3cc4ccccc4cc3OC)cc2C)CC1	u	11µM*	2%	2%	-6	u
Fc1ccccc1-n1ncc2c1ncn1nc(-c3ccccc3Cl)nc21	-1%	x	x	x	x	14%
COCCNC(=O)c1ccc2c3n(nc2c1)-c1ccc(Cl)cc1CO3	u	10µM*	-24%	4%	-1	32%
CN1CCN(S(=O)(=O)c2ccc(N3CCN(C(c4ccccc4)c4ccccc4)CC3)nc2)CC1	-5%	4%	-5%	5%	1	10%
CCN(CC)S(=O)(=O)c1ccc(N2CCOCC2)c(NC(=O)c2cccc3c(=O)c(C)c(-c4ccccc4)oc23)c1	-14%	4.5µM*	x	8%	0	-28%
Cc1c(C(=O)NCC2CCCO2)oc2ccc(S(=O)(=O)N3CC(C)CC(C)C3)cc12 (stereo not drawn)	-5%	-4%	-1%	16%	-1	u
O=C(NCCCCc1ccccc1)c1cccc(NC(=O)C2CCCCC2)c1	-20%	7%	x	-6%	-1	11µM*
CCCN(CCC)Cc1c(C(=O)N/N=C/C(C)=C\c2ccco2)nnn1-c1nonc1N	-30%	-5%	-2%	0%	1	3.5µM*
CCOc1ccc(NC(=O)CC2C(=O)N(c3ccc(F)cc3)C(=O)N2Cc2ccc(OC)c(OC)c2)cc1 (stereo not drawn)	-3%	x	x	x	x	-5%
CCOC(=O)c1ccc(NC(=O)CCCn2nc(C)c3sc4ccccc4c3c2=O)cc1	10%	x	x	x	x	4%
COc1ccc(CNC(=O)CN2N=C(c3ccccc3)CCC2=O)c(OC)c1	-9%	x	x	x	x	2%
Cc1ccc(N(CC(=O)Nc2ccc(-c3nc4ccc(C)cc4s3)cc2)S(C)(=O)=O)cc1	-2%	-4%	u	-17%	-40*	1%
Cc1ccccc1N(C(=O)c1cccs1)c1nc2ccccc2s1	21%	1%	-8%	0%	-1	2.2µM*
Nc1c(C(=O)O)ccc2c1C(=O)c1ccccc1C2=O	10µM*	-4%	-16%	3%	3	1%
S=c1nc2ccccc2c2nc(-c3ccccc3)[nH]n12	0.89µM*	-3%	-2%	-3%	2	u
CC(C)c1ccc(NC2CCCN(C(=O)CCN3CCCC3=O)C2)cc1 (stereo not drawn)	6%	1%	-6%	-2%	-34*	-18%
CCN1C(N(C)CCc2c[nH]c3ccccc23)=N[C@@H](c2cccc(C(F)(F)F)c2)C(C(=O)OC)=C1C	-12%	-24%	1%	-1%	2	10µM*
Cc1c(C(=O)O)nnn1-c1ccccc1	-13%	-3%	-1%	-18%	0	-6%
CCOC(=O)C1CCN(C(c2ccccc2OC)c2c(O)cc(C)n(CCOC)c2=O)CC1 (stereo not drawn)	4%	x	x	x	x	16%
SMILES	GLP1R cytotox	uPA surface inh	MmCpn inh	GLP1R ag	CCT modulator	GLP1R inv ag
CCn1nnc2cc(C(=O)Nc3cccc(C)c3C)ccc21	-18%	x	x	x	x	-22%
O=C(NCC1(c2ccccc2)CCCC1)c1ccc(Br)cc1	26%	1%	1%	1%	-1	u
Cc1ccc(NC(=O)CN2C(=O)C(c3ccc(C)cc3)=NC23CCCCCC3)cc1	-19%	x	x	x	x	10µM*
O=C(Cn1nc2c(cc1=O)CCCC2)NCc1ccccc1Cl	0%	x	x	x	x	6%
Cc1cccc(NCc2ccccc2OCc2ccccc2F)c1	18%	2%	1%	-1%	-1	10µM*
Cc1ccc(S(=O)(=O)Cc2nc(-c3ccc(C(=O)NCc4ccccc4)cc3)oc2C)cc1	14%	x	x	x	x	8%
Cc1cc(C)cc(NC(=O)c2cn3c4c(ccc(Cl)c4c2=O)OC(C)C3)c1 (stereo not drawn)	0%	x	x	x	x	6%
O=S(=O)(NC1c2cccc3cccc(c23)C1N1CCN(CCO)CC1)c1ccccc1 (stereo not drawn)	u	-9%	1%	-18%	-5	u
COc1ccc(-n2cc(CNCCc3nc(C)cc(C)n3)c(-c3ccccc3Cl)n2)cc1	u	-7%	1%	19%	1	10µM*
COc1ccc(CC(=O)NNC(=O)COc2ccc3ccccc3c2)cc1	-6%	10%	40µM*	-13%	0	-14%
Cc1cccc(OCc2nc(CC(=O)Nc3ccc(Cl)cc3)cs2)c1	-16%	x	x	x	x	u
O=C(c1ccc(CS(=O)Cc2ccc(Cl)cc2)o1)N1CCN(c2ccccc2F)CC1 (stereo not drawn)	-12%	2%	1%	-3%	-1	u
Fc1ccc2[nH]c3c(c2c1)CN(C(=S)NCc1ccccc1)CC3	-11%	2%	1%	-2%	-3	5µM*
CC(/C=N/NC(=O)c1nnn(-c2nonc2N)c1CN(C)C)=C\c1ccco1	-1%	3%	-5%	-1%	1	9%
CCO[C@@H]1OC(C(=O)NCc2nc3ccccc3[nH]2)=C[C@H](C2CC2)[C@H]1CCCO	-12%	4.5µM*	x	7%	1	u
COc1cc(/C=C2/C(=O)NN(c3ccc(Cl)cc3)C2=O)cc(OC)c1O	u	-5%	-2%	-6%	2	4µM*
Cc1ccc(C)c(N2CCN(S(=O)(=O)c3ccc4[nH]c5c(c4c3)CCCC5)CC2)c1	3%	x	x	x	x	u

Screening results: PubChem BioAssay, National Center for Advancing Translational Sciences (NCATS)
